# Test results published in PubChem BioAssay AID1645855 (Buhrlage Lab, Dana-Farber Cancer Institute and Novartis …, 2021).
# The campaign covered roughly 47,000 compounds. About 3,100 (6.6%) were called active. This is one part of a sample in which actives are shown more often than they occur. No stated cut-off is given here; in the data, active means inhibition above about 30%; inactive means the rest.
# Target: Ubiquitin carboxyl-terminal hydrolase 17-like protein 5 (Homo sapiens) (UniProt A8MUK1)
# Sequence (A8MUK1 whole entry, looked up): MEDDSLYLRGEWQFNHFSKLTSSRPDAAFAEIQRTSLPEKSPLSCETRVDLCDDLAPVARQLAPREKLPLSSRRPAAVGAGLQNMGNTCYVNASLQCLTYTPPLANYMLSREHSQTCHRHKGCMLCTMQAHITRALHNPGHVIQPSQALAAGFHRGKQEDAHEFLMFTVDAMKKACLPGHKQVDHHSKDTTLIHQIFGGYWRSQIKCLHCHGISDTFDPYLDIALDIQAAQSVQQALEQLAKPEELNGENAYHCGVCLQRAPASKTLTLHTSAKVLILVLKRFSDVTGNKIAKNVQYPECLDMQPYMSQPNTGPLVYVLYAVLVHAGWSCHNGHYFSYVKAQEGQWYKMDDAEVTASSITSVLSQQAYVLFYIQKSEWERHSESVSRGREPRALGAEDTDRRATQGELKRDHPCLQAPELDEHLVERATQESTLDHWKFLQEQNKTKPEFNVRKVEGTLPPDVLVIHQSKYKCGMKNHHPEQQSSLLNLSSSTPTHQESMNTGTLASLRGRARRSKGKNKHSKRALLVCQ
# Assay: blocks human USP17 ubiquitin-rhodamine cleavage (AID 1645855)
# Details: purified USP17, Ub-rhodamine cleavage fluorescence, 3 h; at 50 µM; stronger effect = higher value
row,SMILES,inhibition
1,COCCCn1c(=O)c2ccccc2n(Cc2nc(-c3ccccc3)no2)c1=O,-3.49% (inactive)
2,CC(Oc1ccccc1)C(=O)Nc1ccc(-c2cn3cccnc3n2)cc1 (stereo not drawn),41.4% (active)
3,Cc1noc(C2(NC(=O)Cc3ccccc3C)CCCCC2)n1,-5.54% (inactive)
4,COc1ccc(NS(=O)(=O)c2cc(NC(=O)CC(=O)c3ccc([N+](=O)[O-])cc3)ccc2C)cc1,39.9% (active)
5,O=C(Cc1ccc(Cl)cc1)NCC(=O)Nc1nc2ccccc2[nH]1,53.7% (active)
6,COc1cc(OC)cc(-c2nnc(NC(=O)c3ccc([N+](=O)[O-])o3)o2)c1,51.3% (active)
7,Cc1cc(C)c2nc3c(cc2c1)CN(Cc1ccco1)C(=O)O3,51.9% (active)
8,CN1CC2(COc3ccccc31)CN(S(=O)(=O)c1ccc3c(c1)OCO3)CCO2 (stereo not drawn),-2.79% (inactive)
9,CCc1cc(C2CCCN2S(=O)(=O)c2ccc(C(C)C)cc2)on1 (stereo not drawn),9.48% (inactive)
10,COCC(=O)OCc1cc(=O)oc2cc(O)ccc12,14.9% (inactive)
11,O=c1c2cnc(N3CCCCC3)nc2ccn1Cc1cccnc1,-8.83% (inactive)
12,CC(C)c1ccc(S(=O)(=O)N[C@H](C)C(=O)NCc2cscn2)cc1,6.37% (inactive)
13,COCCN(CCOC)S(=O)(=O)c1ccc(C(=O)Nc2sccc2C(N)=O)cc1,7.55% (inactive)
14,COc1ccc(-c2cnc(SCCNC(=O)c3cccc(F)c3)[nH]2)cc1,-3.6% (inactive)
15,COc1ccc(C2=Nc3ncnn3C2=NCc2ccc(F)cc2)cc1OC,-4% (inactive)
16,Cc1cc(N2CCCC2)ccc1CN1CCCC(c2nnc3n2CCNCC3)C1 (stereo not drawn),-63.9% (inactive)
17,CC1=C(c2ccc(F)cc2)S(=O)(=O)N=C1Nc1ccccc1Cl,22.6% (inactive)
18,Cc1c(C(=O)NC2CCCCC2)oc2ccccc12,0.0641% (inactive)
19,O=C1N[C@H]2OCCC[C@H]2[C@H](c2ccccc2C(=O)O)N1,-6.46% (inactive)
20,CSc1ncnc2c1sc1nc(-c3ccccc3)c3c(c12)CC(C)(C)OC3,3.2% (inactive)
21,O=C(CSc1cn[nH]n1)Nc1ccc(F)c(Cl)c1,0.831% (inactive)
22,Cn1c(CCN2CCCC2)nc2cc(NS(=O)(=O)c3ccccc3)ccc21,60.7% (active)

row,SMILES,inhibition
1,O=C1CNC(=O)N1CC(O)Cn1c2ccc(Br)cc2c2cc(Br)ccc21 (stereo not drawn),40.1% (active)
2,Nc1nc(N)nc(CN2C(=O)NC(Cc3ccccc3)(c3ccccc3)C2=O)n1 (stereo not drawn),-1.99% (inactive)
3,CC1(C(=O)NCc2cccc(Cl)c2)Oc2cccnc2NC1=O (stereo not drawn),-7.83% (inactive)
4,O=C(Nc1ccc(F)cc1F)c1cnn2c3c(cnc12)CCCCC3,-3.64% (inactive)
5,COCCN1C[C@H]2COc3cc(OC)ccc3[C@H]2N(C(=O)c2ccc(F)cc2)CCC1=O,0.764% (inactive)
6,Cc1ccc(NS(=O)(=O)c2cc3n(c2)CCCNC3=O)c(F)c1,-11.3% (inactive)
7,Cc1cccc(-c2nc(Nc3ccc(O)cc3)c3ccccc3n2)c1,69.2% (active)
8,Cc1ccc(N2CC(c3nnc(NC(=O)CCCc4ccccc4)s3)CC2=O)cc1 (stereo not drawn),-6.98% (inactive)
9,Cc1nn(-c2ccccc2)c2[nH]c(=O)c(C#N)c(-c3ccco3)c12,-26.6% (inactive)
10,COc1ccccc1C(=O)Nc1cccn2nc(C3CCC3)nc12,2.42% (inactive)
11,O=C(C1CCc2nc(N3CCOCC3)ncc2C1)N1CCCCCC1 (stereo not drawn),-6.44% (inactive)
12,O=C(NCCc1ccc(F)cc1)c1ccc(S(=O)(=O)Nc2ccccc2F)cc1,13.4% (inactive)
13,CCn1c(SCc2cccc(C)c2)nnc1-c1cnccn1,10.7% (inactive)
14,CC(=O)NC(Cc1ccccc1C)C(=O)NC1CCN(C(=O)Nc2cccc(C)c2)CC1 (stereo not drawn),1.56% (inactive)
15,O=C(c1ccc(Br)o1)N(Cc1cccc(F)c1)c1ccccn1,12.8% (inactive)
16,CN(C)C(CNC(=O)c1ccccc1Br)Cc1ccccc1 (stereo not drawn),14.4% (inactive)
17,CC1Oc2ccc(NC(=O)c3ccc4c(c3)CCC4)cc2NC1=O (stereo not drawn),-11% (inactive)
18,COc1cccc(NC(=O)c2ccc3c(c2)N(S(C)(=O)=O)CC3)c1,30.4% (active)
19,O=C(NC1CC1)C1CCN(c2ncccc2-c2nc(-c3ccccc3)no2)CC1,17.4% (inactive)
20,N#Cc1ccc(NC(=O)Nc2cccn(Cc3ccccc3F)c2=O)cc1,93.3% (active)
21,CCN(CC)c1ccc(NC(=O)Nc2ccc(OCc3ccccc3)cc2)cc1,7.88% (inactive)
22,CC(=O)N1CCc2cc(C(O)CN3CCN(c4ccccc4)CC3)ccc21 (stereo not drawn),47.6% (active)

row,SMILES,inhibition
1,CNC(=O)c1cnc2scc(-c3ccccc3)n2c1=O,1.82% (inactive)
2,COc1ccc(-c2noc(CNC(=O)CCc3ccccc3)n2)cc1OC,8.5% (inactive)
3,COc1ccc(-c2nc(C3CC(=O)N(c4ccccc4)C3)no2)cc1 (stereo not drawn),7.38% (inactive)
4,COc1ccccc1CNC(=O)c1c(O)c2cccnc2n(-c2ccccc2)c1=O,-4.34% (inactive)
5,CC1CCN(S(=O)(=O)N2CCCC(C(=O)Nc3ccccc3Cl)C2)CC1 (stereo not drawn),1.17% (inactive)
6,CNc1nc2c(c(=O)n1-c1ccccc1)CN(C(=O)c1ccc3ccccc3c1)CC2,1.41% (inactive)
7,CC(=O)Nc1ccc(-n2cnc(C(=O)N3CCN(c4cccc(C)c4)CC3)c2)nc1,-7.95% (inactive)
8,COc1ccc(CNC(=O)c2cccc3cccnc23)cc1,40.3% (active)
9,CC1CCN(c2nc(F)c3c(c2F)S(=O)(=O)CCN3Cc2cccnc2)CC1,50.9% (active)
10,O=c1c2cnc(N3CCOCC3)nc2ccn1CCc1ccccc1,71.6% (active)
11,CCCOc1ccc(-c2csc3ncn(CCc4ccccc4)c(=O)c23)cc1,13.1% (inactive)
12,O=C(Cn1cnc2ccccc21)N1CCCc2ccccc21,-1.89% (inactive)
13,CCN1CCN(c2nc3c(c(=O)[nH]c(=O)n3C)n2CC(O)c2ccccc2)CC1 (stereo not drawn),-4.6% (inactive)
14,COc1ccc(-c2nc(-c3cccs3)no2)cc1OC,-2.65% (inactive)
15,CC(C)C(=O)Nc1nc2ccc(CCC(=O)Nc3ccc(F)cc3)cc2s1,43.6% (active)
16,COc1cc(C(=O)Nc2ccc(-c3nc4cnccc4o3)cc2)cc(OC)c1OC,-3.38% (inactive)
17,N#Cc1cccc(NC(=O)C2Cc3ccccc3CN2C(=O)c2ccccc2)c1 (stereo not drawn),-4.46% (inactive)
18,NC(=O)CN1C(=O)CO[C@H]2CN(Cc3ccc(F)c(F)c3)C[C@H]21,-11.3% (inactive)
19,CN1CCn2c(-c3cccnc3)cnc2C12CCN(Cc1cccnc1)CC2,-23.9% (inactive)
20,Cc1ccc(-c2nnc(CCC(=O)O)o2)cc1,-26.7% (inactive)
21,COc1ccc(CNC(=O)CCc2c(C)nn(-c3cc(N(C)C)ncn3)c2C)cc1,-0.38% (inactive)
22,O=C(Nc1ccc(Cl)c(S(=O)(=O)N2CCOCC2)c1)c1cc(-c2ccccc2Cl)nc2ccccc12,-12.8% (inactive)

row,SMILES,inhibition
1,O=C(CN(C(=O)c1ccccc1)C1CCCCC1)Nc1nc(-c2ccccc2)cs1,11.1% (inactive)
2,Cc1nc(C2CCN(S(C)(=O)=O)CC2)nc2c1CCC(=O)N2CC(C)C,-7.01% (inactive)
3,Cc1cc(C)nc(N(C(=O)C2CC2)c2ccc(OC(F)(F)F)cc2)n1,1.83% (inactive)
4,COc1ccc(-c2noc(-c3cc4c(COC(C)=O)cnc(C)c4oc3=O)n2)cc1,-158% (inactive)
5,CC(C)Oc1ccc(CNC(=O)C2CCCN(c3ccc(N4CCOCC4)nn3)C2)cc1 (stereo not drawn),-6.08% (inactive)
6,Cc1ccc(CNC(=O)CCNc2cc(C)nc3nc(-c4cccnc4)nn23)cc1,6.35% (inactive)
7,COc1cccc(CN2C(=O)c3ccccc3C2C(=O)NCc2ccccc2OC)c1 (stereo not drawn),13.5% (inactive)
8,COc1ccc(CNC(=O)c2ccccc2N2C(=O)N3CCc4c([nH]c5ccccc45)[C@@]3(C)C2=O)cc1,56.3% (active)
9,O=C(NCC1CC1)c1ccc2c(c1)nc1n2CCN(Cc2ccccn2)C1=O,-18.5% (inactive)
10,COc1cccc(CCNC(=O)Cc2cc(-c3ccc(C)cc3)on2)c1,-2.69% (inactive)
11,CNc1nc2c(c(=O)n1-c1ccccc1)CCN(S(C)(=O)=O)C2,4.69% (inactive)
12,CC(=O)Nc1ccc2c(c1)nc(CCN1CCCC1)n2C,-8.68% (inactive)
13,Cc1ccn2c(NCCc3ccccc3)c(-c3ccc(O)cc3)nc2c1,20.5% (inactive)
14,Cc1cnc2nc3c(cc2c1)CN(S(=O)(=O)c1cccc2cccnc12)CC3,-136% (inactive)
15,Cn1c(=O)c(N2CCC(C(=O)NCc3ccc(F)cc3)CC2)nc2cccnc21,16.8% (inactive)
16,O=S(=O)(Nc1ccc(Cc2ccncc2)cc1)c1ccc2c(c1)OCCO2,3.72% (inactive)
17,CC(C)(C)C(=O)Nc1ccc(SCc2nnc(-c3ccccc3)o2)cc1,2.2% (inactive)
18,Cc1nc(SCC(=O)Nc2cc(Cl)cc(Cl)c2)c2oc3ccccc3c2n1,-0.843% (inactive)
19,COc1ccc(Cn2cc(-c3nc(C4CC4)no3)ccc2=O)cc1F,-5.47% (inactive)
20,Cc1nc(SCc2ccc([N+](=O)[O-])cc2)c2oc3ccccc3c2n1,12.4% (inactive)
21,CCCC(=O)N1CCC(c2cc(=O)[nH]c(-c3ccccn3)n2)C1 (stereo not drawn),-51.9% (inactive)
22,COc1ccc(CNC(=O)c2[nH]nc3c2CCc2ccccc2-3)cc1,67.3% (active)
